Test results reported in PubChem BioAssay AID1063 (University of Pittsburgh Molecular Library Screening Center, 2008).
About 18,000 (9%) of roughly 200,000 compounds were called active. For the sample, actives were picked, then their nearest neighbours and some compounds at random. Unmarked numbers belong to inactive results. Rule as the data show it: active = inhibition above about 50%; inactive = the rest.

experiment: Leishmania major promastigote growth inhibition, primary screen (AID 1063); conditions: Leishmania major promastigotes, resazurin fluorescence viability; at 10 µM; stronger effect = higher value;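 also: promastigotes grown with compound for 44 hours at 28 °C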

Compared with `CCOc1ccc(NS(=O)(=O)c2ccc(C)c(C(N)=O)c2)cc1`, `CN(C)/C=C(/C(=O)c1ccc(F)cc1)S(=O)(=O)c1ccc(F)cc1` is higher in inhibition: -2.88% for the first, -1.08% for the second.

Compared with `COCCn1c(Cc2cccn2C)nnc1SCC(=O)Nc1nccs1`, `Cc1ccc(C)c(-n2nnnc2SCC(=O)c2c(N)n(C)c(=O)n(C)c2=O)c1` is lower in inhibition: 1.7% for the first, -5.78% for the second.

First: Nc1cc(C(F)(F)F)ccc1N1CCOCC1
Second: Cc1cc(/C=C2\SC(=Nc3ccc(N4CCOCC4)cc3)N(C)C2=O)c(C)n1-c1cccnc1
The inhibition of the first is higher: 0.97% for the first, 0.4% for the second.

First: O=C(/C=C/c1ccc(Cl)cc1)Nc1ccc(Br)cn1
Second: O=C(Nc1ccc(Br)cn1)c1ccc([N+](=O)[O-])cc1Cl
The inhibition of the first is lower: 0.77% for the first, 13.7% for the second.

First: CS(=O)(=O)Nc1cccc(-c2cn3ccccc3n2)c1
Second: COc1cccc(NC(=O)c2ccc(Cn3cc([N+](=O)[O-])cn3)o2)c1
The inhibition of the first is lower: -2.73% for the first, 47.4% for the second.

First: Cc1cnc(C(=O)OCC(=O)NCCCc2ccccc2)cn1
Second: CCC(C)(C)NC(=O)C(c1ccccn1)N(C(=O)c1csnn1)c1ccccc1 (configuration not stated)
The inhibition of the first is higher: -4.28% for the first, -5.39% for the second.

Going from `O=C(NCCCCCCNC(=O)NCc1ccco1)NCc1ccco1` to `O=C(CC1CCCCC1)NCc1ccco1`, the inhibition rises from -3.59% to -0.08%.

First: COc1ccc(N2C(=O)C(Cc3ccccc3)NC2=S)cc1 (configuration not stated)
Second: COc1cccc(NC(=O)c2nn(-c3ccc(OC)cc3OC)c(=O)c3ccccc23)c1
The inhibition of the first is higher: -0.72% for the first, -3.79% for the second.

First: Cn1cc(CN2CCCCC2c2ccccn2)c(-c2ccc3c(c2)OCCO3)n1 (configuration not stated)
Second: CC(C)N(C)C(=O)CCc1nnc(CCc2c[nH]c3ccccc23)o1
The inhibition of the first is higher: -2.73% for the first, -3.38% for the second.

Going from `Cc1ccccc1-n1c(C)cc(/C=C2\NC(=O)NC2=O)c1C` to `CN(C)/C=C(/C(=O)c1ccccc1)S(=O)(=O)c1ccc(Cl)cc1`, the inhibition falls from 7.26% to -6.81%.

Compared with `CCNC(=O)COc1cc(C)c(Br)c(C)c1`, `COc1ccc(/C=N/NC(=O)Nc2ccc3nsnc3c2)c(OC)c1` is lower in inhibition: -1.41% for the first, -1.6% for the second.

Work on `CC(CO)NCC12CC3CC(CC(C3)C1)C2` (configuration not stated) yielded an inhibition of 7.47%.

For `O=C(Nc1ccc(Br)cn1)c1ccc([N+](=O)[O-])o1`, the inhibition was 100% (active).
In the case of `O=C(NCc1ccco1)C1(c2ccc(Cl)cc2)CCCC1`, the inhibition is reported as 76.6% (active).
For `Cc1cc(/C=C2/NC(=O)NC2=O)c(C)n1-c1cccnc1`, the inhibition was 60.6% (active).
With `COc1cccc(NC(=O)c2nn(C34CC5CC(CC(C5)C3)C4)cc2[N+](=O)[O-])c1` the inhibition was 66.2% (active).
